# In publication PMC5540273 (PLoS ONE, 2017):
# Legend:
# MEK1 = system: T1, MEK1
# T1 construct: gene MAP2K1
# MEK2 = system: T2, MEK2
# T2 construct: gene MAP2K2
# MEK6 = system: T3, MEK6
# T3 construct: gene MAP2K6
# MINK = system: T4, MINK
# T4 construct: gene MINK1
# MLK1 = system: T5, MLK1
# T5 construct: gene MAP3K9
# 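Note: kd values determined as follow-up on hits from a single-replicate KINOMEscan panel screen.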
smiles,measurement,setting,value
COc1cccc(NC(=O)NC2CCN(c3ccnc(Nc4ccc(F)cc4)n3)C2)c1 (centres unmarked) [GSK1379721],Kd,MAP4K4,> 10 µM
same,Kd,MAP4K5,> 10 µM
COc1ccccc1CNC(=O)c1cc(C(=O)c2ccccc2C)c[nH]1 [GSK364507],Kd,MARK1,> 10 µM
Cc1cccc(-c2nc(Nc3cccc(C(N)=O)c3)c3ccccc3n2)n1 [GW876019],Kd,MEK1,> 10 µM
Cc1ccc(NC(=O)Nc2cccc(Cl)c2)cc1-c1ccc(C(=O)Nc2ccncc2)cc1 [GSK1398468],Kd,MEK1,> 10 µM
Fc1cc(Cl)ccc1Nc1ccnc2cc(-c3ccc(CN4CCCCC4)o3)ccc12 [GW560116],Kd,MEK2,> 10 µM
CCn1c(-c2ccccn2)nc2cnccc21 [SB-736398],Kd,MEK6,> 10 µM
CCCc1ccc(S(=O)(=O)NC2CCN(c3ccnc(Nc4ccc(F)cc4)n3)C2)cc1 (centres unmarked) [GSK1379715],Kd,MEK6,> 10 µM
Cc1ccc(-c2cc(-c3c[nH]nc3-c3ccccn3)ccn2)cc1 [GW684088],Kd,MINK,0.061 µM
Cc1ccc(NC(=O)Nc2cc(C(C)(C)C)nn2-c2ccccc2)cc1 [GSK1014915],Kd,MKNK2,0.37 µM
NC(=O)c1nnc2ccccc2c1N,Kd,MLK1,> 10 µM
